{
  "source": "PubChem BioAssay AID2533",
  "about": "(National Center for Advancing Translational Sciences (NCATS), 2010)",
  "note": "“And” between values parts separate entries of the source, which are not always exact repeats. Identical values can stand only once. Records with an inconclusive call do not appear. Where a call stands in place of a potency, no number is given. Where a structure was tested more than once in an assay, its records may differ in their call. The source made the active and inactive calls. Calls follow the shape of the dose curve; as a rule, active = well fitted activation curve with a large enough effect; inconclusive = small, poorly fitted or top-dose-only effect; inactive = flat fitted curve, though single readings scatter. Potency is read from the fitted curve at half-maximal effect.",
  "data": [
    {"target": "Pyruvate kinase PKM (Homo sapiens) (UniProt P14618)", "sequence (P14618 whole entry, looked up, canonical isoform)": "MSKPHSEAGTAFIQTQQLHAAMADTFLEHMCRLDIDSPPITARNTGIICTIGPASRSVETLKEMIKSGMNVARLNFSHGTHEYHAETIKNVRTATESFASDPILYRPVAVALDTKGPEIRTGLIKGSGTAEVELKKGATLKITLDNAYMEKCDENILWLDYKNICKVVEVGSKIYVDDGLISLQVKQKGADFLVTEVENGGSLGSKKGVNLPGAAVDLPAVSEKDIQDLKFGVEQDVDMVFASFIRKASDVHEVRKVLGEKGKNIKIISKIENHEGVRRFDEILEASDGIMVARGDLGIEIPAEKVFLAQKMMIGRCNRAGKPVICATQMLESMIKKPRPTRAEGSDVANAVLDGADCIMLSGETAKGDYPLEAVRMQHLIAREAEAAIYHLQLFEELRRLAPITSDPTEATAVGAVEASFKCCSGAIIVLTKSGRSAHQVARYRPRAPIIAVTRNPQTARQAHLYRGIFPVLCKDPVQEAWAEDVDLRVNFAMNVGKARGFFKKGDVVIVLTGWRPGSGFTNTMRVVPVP", "test": "Confirmation Concentration-Response Assay for Activators of Human Muscle isoform 2 Pyruvate Kinase: for Probe SAR; also: nearly all actives have a fitted effect of over 60% in size", "conditions": "purified PKM2, ATP generation, Kinase-Glo luminescence; series mostly up to 57.5 µM", "source_text": "NIH Chemical Genomics Center [NCGC]\nMatthew G. Vander Heiden, M.D., Ph.D. [Harvard Medical School, 77 Avenue Louis Pasteur, Boston, MA 02115]\nHuman pyruvate kinase muscle 2 (hPK-M2) enzyme was supplied as a highly purified (>95% pure) preparation from Harvard Medical School and assayed for its ability to generate ATP from ADP using phosphoenolpyruvate (PEP) as a substrate. ATP generation was detected in a coupled reaction by luciferase-mediated luminescence, an ATP-dependent process. […] The enzyme was assayed at an intermediate level of activity to screen for both inhibitors and activators.\nNCGC Assay Protocol Summary:\nThree uL of substrate mix (at r.t.) in assay buffer (50 mM Imidazole pH7.2, 50 mM KCl, 7 mM MgCl2, 0.01% Tween 20, 0.05% BSA) was dispensed into white solid bottom 1,536 well microtiter plates so that the final concentrations of substrates in the assay were 0.1 mM ADP and 0.5 mM PEP. 23 nL of compound were delivered by a pin tool and 1 uL of enzyme mix (final concentration of 0.1 nM) in assay buffer (4 degree Celsius) was added. Plates were incubated at room temperature for 1 hour. Two uL of detection mix (Kinase-Glo, Promega; at 4 degree Celsius protected from light) was added and luminescence read by a ViewLux (Perkin Elmer) at 1 second exposure/plate. Data were normalized to the uninhibited (column 3) and AC100 inhibition (no enzyme in column 2). To monitor activation, the first column contained a titration of the activator, NCGC00031955-03 (16-point 1:2 dilutions in duplicate starting at 57 uM) and the first 16 rows of column 4 contained 57 uM of NCGC00031955-03.", "values": [
      {"molecule": "Nc1cccc(S(=O)(=O)N2CCN(S(=O)(=O)c3c(F)cccc3F)CC2)c1", "Potency": "0.13 µM (active)"},
      {"molecule": "Cc1ccc(NS(=O)(=O)c2cc3c(cc2F)NC(=O)CC3)cc1C", "Potency": "0.73 µM (active)"},
      {"molecule": "COc1ccc(N2C(=O)c3ccccc3C2=O)cc1", "Potency": "inactive"},
      {"molecule": "Cc1cccc(OC2=NS(=O)(=O)c3ccccc32)c1", "Potency": "inactive"},
      {"molecule": "Cc1ccc(OC2=NS(=O)(=O)c3ccccc32)cc1", "Potency": "inactive"},
      {"molecule": "O=C1c2ccccc2C(=O)N1C1CCCCC1", "Potency": "inactive"},
      {"molecule": "Cc1ccc(NS(=O)(=O)c2cc3c(cc2Cl)CCC(=O)N3)cc1C", "Potency": "0.163 µM (active)"},
      {"molecule": "Cc1ccc2nc(-c3ccc(C)o3)c(Nc3ccc4c(c3)OCO4)n2c1", "Potency": "inactive"},
      {"molecule": "Cc1ccc2nc(-c3ccc(C)o3)c(Nc3ccccc3)n2c1", "Potency": "inactive"},
      {"molecule": "O=C1c2ccccc2C(=O)N1c1cc(=O)c2ccccc2[nH]1", "Potency": "inactive"},
      {"molecule": "O=C1c2ccccc2C(=O)N1c1ccccn1", "Potency": "inactive"},
      {"molecule": "O=C1c2ccccc2C(=O)N1c1cncc2ccccc12", "Potency": "inactive"},
      {"molecule": "O=C1c2ccccc2C(=O)N1c1ccc2ccccc2n1", "Potency": "inactive"},
      {"molecule": "Cc1cc2c(s1)c1cnn(Cc3ccccc3F)c(=O)c1n2C", "Potency": "inactive and 231 nM (active)"},
      {"molecule": "COc1cc(F)c(S(=O)(=O)N2CCN(S(=O)(=O)c3cccc(N)c3)CC2)c(F)c1", "Potency": "0.0231 µM (active)"},
      {"molecule": "O=C1CCc2cc(S(=O)(=O)Nc3ccc4ccccc4c3)ccc2N1", "Potency": "5.17 µM (active)"},
      {"molecule": "Cc1c(Cl)cccc1NS(=O)(=O)c1cc2c(cc1F)NC(=O)CC2", "Potency": "3.66 µM (active)"},
      {"molecule": "Cc1ccc(NS(=O)(=O)c2ccc3c(c2)CCC(=O)N3)cc1F", "Potency": "0.517 µM (active)"},
      {"molecule": "Nc1cc(S(=O)(=O)N2CCN(S(=O)(=O)c3ccc4c(c3)OCCO4)CC2)ccn1", "Potency": "3.26 µM (active)"},
      {"molecule": "O=S1(=O)N=C(Oc2cccc(Cl)c2)c2ccccc21", "Potency": "inactive"},
      {"molecule": "CCNc1cccc(S(=O)(=O)N2CCN(S(=O)(=O)c3ccc4c(c3)OCCO4)CC2)c1", "Potency": "0.0819 µM (active)"},
      {"molecule": "O=S(=O)(c1ccc2c(c1)OCCO2)N1CCN(S(=O)(=O)c2c(F)cccc2F)CC1", "Potency": "517 nM (active) and 183 nM (active) and 291 nM (active)"},
      {"molecule": "COc1cccc(OC2=NS(=O)(=O)c3ccccc32)c1", "Potency": "inactive"},
      {"molecule": "Cc1ccc(NS(=O)(=O)c2cccc(Cl)c2)cc1C", "Potency": "16.3 µM (active)"},
      {"molecule": "Cc1cc(N2C(=O)c3ccccc3C2=O)n[nH]1", "Potency": "inactive"},
      {"molecule": "Cc1ccc(Nc2c(-c3ccsc3)nc3cccc(C)n23)cc1", "Potency": "inactive"},
      {"molecule": "COc1cccc(N2C(=O)c3ccccc3C2=O)n1", "Potency": "inactive"},
      {"molecule": "Cc1ccc(NS(=O)(=O)c2ccc3c(c2)N(C)CCO3)cc1C", "Potency": "18.3 µM (active)"},
      {"molecule": "O=C1c2ccccc2C(=O)N1c1noc2ccccc12", "Potency": "inactive"},
      {"molecule": "O=S(=O)(Nc1ccc(O)c(NS(=O)(=O)c2ccccc2)c1)c1ccccc1", "Potency": "inactive"},
      {"molecule": "CC(=O)Nc1ccc(S(=O)(=O)N2CCN(S(=O)(=O)c3ccc4c(c3)OCCO4)CC2)cc1", "Potency": "1.63 µM (active)"},
      {"molecule": "CC(=O)Nc1cccc(S(=O)(=O)N2CCN(S(=O)(=O)c3ccc4c(c3)OCCO4)CC2)c1", "Potency": "1.03 µM (active)"},
      {"molecule": "CC(=O)Nc1cccc(S(=O)(=O)N2CCCN(S(=O)(=O)c3ccc4c(c3)OCCO4)CC2)c1", "Potency": "1.3 µM (active)"},
      {"molecule": "Cc1ccc2nc(-c3ccc(C)o3)c(Nc3ccc(F)cc3)n2c1", "Potency": "inactive"},
      {"molecule": "COc1ccccc1NS(=O)(=O)c1ccc2c(c1)CCC(=O)N2", "Potency": "20.6 µM (active)"},
      {"molecule": "O=S(=O)(c1cccc(O)c1)N1CCN(S(=O)(=O)c2c(F)cccc2F)CC1", "Potency": "0.58 µM (active)"},
      {"molecule": "Cc1ccc(NS(=O)(=O)c2ccc3c(c2)oc(=O)n3C)cc1C", "Potency": "10.3 µM (active)"},
      {"molecule": "Cc1ccc(NS(=O)(=O)c2cc3c(cc2Br)NC(=O)CO3)cc1C", "Potency": "18.3 µM (active)"},
      {"molecule": "O=S1(=O)N=C(Oc2ccc(Cl)cc2)c2ccccc21", "Potency": "inactive"},
      {"molecule": "O=C1c2ccccc2C(=O)N1c1ccc(O)cc1", "Potency": "inactive"}
    ]}
  ]
}
